Consider 15 molecules from PubChem BioAssay (NCATS).

Values joined by “and” are separate entries in the source; they are usually repeats but may differ in a detail not shown here. Identical values can stand only once. Results filed as inconclusive are left out. Where a structure was tested more than once in an assay, its records may differ in their call. Active and inactive are the calls of the source. The call rests on the fitted dose curve; in most records, active means well fitted cell-killing curve with a large enough effect; inconclusive means small, poorly fitted or top-dose-only effect, or effect the other way; inactive means no such curve, though single readings can be large or run the other way.
Potency means the concentration at half of the fitted maximal effect.

This assay in a line: Viability qHTS for spleen associated tyrosine kinase inhibitor (SYKi) drug resistant MV4-11 cells (AID 1963824). Further: nearly all actives have a fitted effect of over 35% in size. The note with it: SYKi-resistant MV4-11 viability, CellTiter-Glo, 72 h; series mostly up to 45 µM; viability, % of control: at the top concentration. In short, it runs like this:
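CellTiter-Glo luminescence, read 10 min after reagent addition, reports viability after a 72 hr compound exposure. Cells are an MV4-11 line made resistant to SYK inhibition, seeded at 500 per well onto compound-containing plates.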
(qHTS replaces the single test concentration by a dilution series.)
Turning to `C[C@H]1[C@H](C)CC[C@]2(C(=O)OC3OC(CO)C(O)C(O)C3O)CC[C@]3(C(=O)O)C(=CCC4[C@@]5(C)CC[C@H](O[C@@H]6O[C@@H](C)[C@H](OC7OC(CO)C(O)C(O)C7O)[C@@H](O)[C@H]6O)C(C)(C)C5CC[C@]43C)[C@H]12` (stereo not given in full), the viability, % of control is 108% [at 9.25 µM] (inactive).
On the same count and under the same terms, the value for `C=C1CCC2C(C)(C(=O)OC)CCCC2(C)C1CCC(C)CC(=O)O` (stereo not given) was 83.5% (inactive).
Take `CC/C=C\C[C@H]1C(=O)C=C[C@@H]1CCCCCCCC(=O)O`: the Potency is 23.1 µM (active).
In the case of `C[C@@H]1C(=O)O[C@H]2C[C@]34[C@H]5C[C@@H](C(C)(C)C)[C@]36[C@@H](OC(=O)[C@H]6O)O[C@]4(C(=O)O5)[C@]21O`, the “viability, % of control” value is 96.1% [at 17.3 µM] (inactive).
For the molecule `Cc1cc2c(F)c(Oc3ncnn4cc(OCC(C)OC(=O)C(C)N)c(C)c34)ccc2[nH]1` (stereo not given), the Potency is 8.2 µM (active).
Still for that read-out and setting: the value for `CC(C)COc1ccc(CNC(=O)N(Cc2ccc(F)cc2)C2CCN(C)CC2)cc1` was 13 µM (active); that for `Cc1cc(C)c(CNC(=O)c2cc(-c3ccc(CN4CCOCC4)cc3)cc3c2cnn3C2CCCC2)c(=O)[nH]1` was “inactive and 14.8 µM (active)”.
In the case of `C=C(C(=O)O)C1CC(O)C2(C)CCCC(C)(O)C2C1` (stereo not given), the “viability, % of control” value is 101% (inactive).
On to `COc1ccc(N(C(=O)Nc2c(C)cccc2C)c2cc(Nc3ccc(N4CCN(C)CC4)cc3)ncn2)c(OC)c1`, for which the Potency was 3.66 µM (active).
Take `CC1CC(=O)C2=C(C1)C1OC1C1(O)C2C(=O)c2cccc(O)c2C1O` (stereo not given): the “viability, % of control” value is 6.12% (inactive).
Turning to `CN(CCO)C1CCN(c2ccc(Nc3ncc4c5ccnc(F)c5n(C5CCCC5)c4n3)nc2)CC1`, the Potency is 0.0645 µM (active).
On the same count and under the same terms, the value for `CCOC(=O)C1=Cc2ccc(C(F)(F)C(F)(F)F)cc2N=C(N)C1` was 20.6 µM (active).
As to `CC(C)C1NC(=O)CNC(=O)C2CCCN2C(=O)C(Cc2c[nH]c3ccccc23)NC(=O)CNC(=O)C(Cc2ccc(O)cc2)NC(=O)CNC1=O` (stereo not given), the “viability, % of control” value was 77.6% [at 17.3 µM] (inactive).
On the same count and under the same terms, the value for `C[C@@H]1O[C@@H](O[C@H]2[C@H](OC(=O)[C@]34CCC(C)(C)C[C@H]3C3=CCC5[C@@]6(C)C[C@H](O)[C@H](O[C@@H]7O[C@H](CO)[C@@H](O)[C@H](O)[C@H]7O)[C@@](C)(CO)C6[C@H](O)C[C@@]5(C)[C@]3(C)C[C@H]4O)OC[C@H](O)[C@@H]2O)[C@H](O)[C@H](O)[C@H]1O[C@@H]1OC[C@@H](O)[C@H](O[C@H]2OC[C@](O)(CO)[C@H]2O)[C@H]1O` (stereo not given in full) was 104% [at 9.25 µM] (inactive).
For `CCC(C)n1cc(C)c2c(C(=O)NCc3c(C)cc(C)[nH]c3=O)cc(-c3ccc(N4CCNCC4)nc3)cc21` (stereo not given), the Potency is 18.4 µM (active).
